According to PubChem BioAssay (EPA / NIEHS):
The source made the active and inactive calls. How the source made its calls: active means hit-call score of the fitted dose curve at least 0.9, where 1 is the maximum; inactive means score below 0.9.

Experiments:
[1] = APR_HepG2_NuclearSize_24hr: Apredica 24-hour HepG2 Assay for Nuclear Size (AID 2282907); conditions: high-content imaging, actives raise or lower the signal
Procedure, shortened: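 Nuclear size from Hoechst 33342-stained, formaldehyde-fixed HepG2 nuclei imaged by high-content microscopy, after 24 h dosing at ten concentrations from 0.39 to 200 uM in 0.5% DMSO; gain or loss relative to DMSO baseline.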

[2] = APR_HepG2_CellLoss_24hr: Apredica 24-hour HepG2 Assay for Cell Loss (AID 2282908); conditions: high-content imaging;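 on AC50: fit in both directions so a hit may be cell loss or gain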
Procedure, shortened: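 Nuclei stained with Hoechst 33342 after formaldehyde fixation (3.7%) were imaged at 20x to count cells. Exposure lasted 24 hr, at ten concentrations from 0.39 to 200 uM in duplicate, with 0.5% v/v DMSO. Fit bidirectional, relative to DMSO.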

[3] = APR_HepG2_MicrotubuleCSK_24hr: Apredica 24-hour HepG2 Assay for Microtubule CSK Stabilty (AID 2282909); conditions: HepG2 microtubule cytoskeleton imaging, actives raise or lower the signal
Procedure, shortened: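 Fixed HepG2 cells were stained for alpha-tubulin and imaged after 24 hr exposure to ten concentrations spanning 0.39–200 uM in 0.5% DMSO. Signal change was fitted in both directions relative to DMSO; taxol was the positive control.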

[4] = APR_HepG2_MitoticArrest_24hr: Apredica 24-hour HepG2 Assay for Mitotic Arrest (AID 2282910); conditions: high-content imaging, actives raise or lower the signal
Procedure, shortened: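 Treatment lasted 24 hr in the human HepG2 line at 0.39–200 uM, solvent held at 0.5% DMSO. Fixed cells were stained with Hoechst 33342 and anti-phospho-histone H3, imaged at 20x, and analysed by gain- or loss-of-signal fitting against DMSO.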

[5] = APR_HepG2_MitoMembPot_24hr: Apredica 24-hour HepG2 Assay for Mitochondrial Membrane Potential (AID 2282911); conditions: imaging, actives raise or lower the signal
Procedure, shortened: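 Cells are dosed for 24 hr across 0.39 to 200 uM with solvent held at 0.5% DMSO. They are then stained with 250 nM MitoTracker Red CMXRos for 30 min, fixed in 3.7% formaldehyde and imaged.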

[6] = APR_HepG2_MitoMass_24hr: Apredica 24-hour HepG2 Assay for Mitochondrial Mass (AID 2282912); conditions: high-content imaging, actives raise or lower the signal
Procedure, shortened: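 Endpoint is MitoTracker Red CMXRos (250 nM, 30 min, pre-fixation) intensity from 20x high-content imaging, nuclei located by Hoechst. Human HepG2 cells received ten concentrations from 0.39 to 200 uM in 0.5% DMSO for 24 hr, duplicate wells. Bidirectional fit relative to DMSO.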

[7] = APR_HepG2_CellCycleArrest_72hr: Apredica 72-hour HepG2 Assay for Cell Cycle Arrest (AID 2282914); conditions: high-content imaging, actives raise or lower the signal
Procedure, shortened: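 Read-out is Hoechst-stained nuclear DNA content measured by automated fluorescence imaging (20x, six images per well), fitted in both directions relative to DMSO. Human HepG2 liver cells received 0.39–200 uM compound for 72 hr at 0.5% v/v DMSO.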

[8] = APR_HepG2_CellLoss_72hr: Apredica 72-hour HepG2 Assay for Cell Loss (AID 2282915); conditions: high-content imaging
Procedure, shortened: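 HepG2 cells were exposed for 72 hr to compounds at 0.39–200 uM (ten concentrations, duplicate) in 0.5% v/v final DMSO. Nuclei were stained with Hoechst 33342 after 3.7% formaldehyde fixation, imaged at 20x, and counted; fits bidirectional versus DMSO.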

[9] = APR_HepG2_P-H2AX_72hr: Apredica 72-hour HepG2 Assay for H2AX Phosphorylation (AID 2282916); conditions: imaging, actives raise or lower the signal;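 further: phospho-histone H2A.x immunostain intensity per cell marking DNA damage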
Procedure, shortened: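 Phospho-histone H2A.x immunofluorescence, multiplexed with Hoechst and c-Jun, quantified by high-content imaging. Compounds applied to HepG2 for 72 h across ten concentrations (0.39–200 uM, 0.5% DMSO), in duplicate; DMSO baseline.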

[10] = APR_HepG2_MitoMembPot_72hr: Apredica 72-hour HepG2 Assay for Mitochondrial Membrane Potential (AID 2282917); conditions: imaging, actives raise or lower the signal
Procedure, shortened: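 HepG2 cells exposed 72 h to compounds at 0.39–200 uM (0.5% v/v DMSO, duplicates); MitoTracker Red CMXRos 250 nM loaded 30 min before 3.7% formaldehyde fixation, imaged by HCS fluorescence. Bidirectional fit versus DMSO.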

[11] = APR_HepG2_MitoticArrest_72hr: Apredica 72-hour HepG2 Assay for Mitotic Arrest (AID 2282918); conditions: high-content imaging, actives raise or lower the signal
Procedure, shortened: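 Read-out is phospho-histone H3 immunofluorescence with Hoechst nuclear segmentation, imaged at 20x. Human HepG2 liver cells received ten concentrations (0.39–200 uM, final DMSO 0.5% v/v) for 72 hr before fixation. Gain or loss of signal was fitted relative to DMSO.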

[12] = APR_HepG2_MicrotubuleCSK_72hr: Apredica 72-hour HepG2 Assay for Microtubule CSK Stabilty (AID 2282919); conditions: HepG2 microtubule cytoskeleton, high-content imaging, actives raise or lower the signal
Procedure, shortened: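 Ten-point dosing (0.39–200 uM, 0.5% DMSO) of HepG2 for 72 hr, with taxol as the cytoskeletal positive control. The cells were formaldehyde-fixed and then stained with alpha-tubulin/Cy5 and Hoechst. Imaging at 20x used a −2 um Z offset for tubulin.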

[13] = APR_HepG2_StressKinase_72hr: Apredica 72-hour HepG2 Assay for Stress Kinase (AID 2282921); conditions: HepG2 stress kinase (phospho-c-Jun) imaging, actives raise or lower the signal
Procedure, shortened: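 Stress kinase signal is phospho-c-Jun immunofluorescence (1:500 primary, Cy3 secondary) in fixed, permeabilized human HepG2 cells imaged at 20x. Exposure lasted 72 hr over ten concentrations from 0.39 to 200 uM, 0.5% DMSO, in duplicate. Bidirectional fit versus DMSO.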

[14] = APR_HepG2_StressKinase_24hr: Apredica 24-hour HepG2 Assay for Stress Kinase (AID 2282922); conditions: HepG2 stress kinase (phospho-c-Jun) imaging, actives raise or lower the signal
Procedure, shortened: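 After 24 hr compound treatment (up to 200 uM, final DMSO 0.5% v/v), HepG2 cells are fixed and multiplex-labeled; phospho-c-Jun intensity is captured by high-content fluorescence imaging and analyzed relative to DMSO.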

[15] = APR_HepG2_p53Act_72hr: Apredica 72-hour HepG2 Assay for p53 Activation (AID 2282923); conditions: high-content imaging, actives raise or lower the signal;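 further: average cellular p53 protein immunofluorescence intensity in HepG2 cells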
Procedure, shortened: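 After 72 h with compound (ten points, 0.39 to 200 uM, final DMSO 0.5% v/v), fixed HepG2 cells were labelled with sheep anti-p53 and Hoechst 33342 and imaged; gain or loss versus DMSO scored.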

[16] = APR_HepG2_MitoMass_72hr: Apredica 72-hour HepG2 Assay for Mitochondrial Mass (AID 2282924); conditions: high-content imaging, actives raise or lower the signal;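 further: MitoTracker Red CMXRos stain intensity per cell imaged as mitochondrial mass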
Procedure, shortened: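 Steps: treat HepG2 72 hr (0.39–200 uM, duplicate wells); load MitoTracker Red CMXRos, 250 nM, 30 min; fix with 3.7% formaldehyde, permeabilise with 0.5% Triton X-100; capture images, nuclei via Hoechst 33342; fit bidirectionally against DMSO.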

[17] = APR_HepG2_NuclearSize_72hr: Apredica 72-hour HepG2 Assay for Nuclear Size (AID 2282925); conditions: high-content imaging, actives raise or lower the signal
Procedure, shortened: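 Compounds (0.39–200 uM, final DMSO 0.5%) were applied to HepG2 for 72 hr. Cells were then formaldehyde-fixed, permeabilized and labelled with Hoechst 33342. Nuclear diameter was quantified from six images per well.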

[18] = APR_HepG2_StressKinase_1hr: Apredica 1-hour HepG2 Assay for Stress Kinase (AID 2282906); conditions: HepG2 stress kinase (phospho-c-Jun) imaging, actives raise or lower the signal
Procedure, shortened: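 High-content imaging of phospho-c-Jun immunostaining (with Hoechst nuclear identification) after a 1 h exposure of HepG2 cells to 10 concentrations from 0.39 to 200 uM, final DMSO 0.5%. Fitted bidirectionally against DMSO.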

[19] = APR_HepG2_P-H2AX_24hr: Apredica 24-hour HepG2 Assay for H2AX Phosphorylation (AID 2282920); conditions: high-content imaging, actives raise or lower the signal
Procedure, shortened: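 HepG2, 24 hr, cpd 0.39–200 uM (10 conc, duplicate), DMSO 0.5% v/v final. Fix 3.7% formaldehyde, Triton X-100 permeabilize, anti-phospho-H2A.x 1:200 + Hoechst 2 ug/mL. Imaged, bidirectional fit vs DMSO.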

[20] = APR_HepG2_p53Act_24hr: Apredica 24-hour HepG2 Assay for p53 Activation (AID 2282913); conditions: high-content imaging, actives raise or lower the signal;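 further: p53 protein immunofluorescence averaged per cell in HepG2 with Hoechst nuclei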
Procedure, shortened: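 Human HepG2 liver cells; 24 hr cpd treatment, 0.39–200 uM, 0.5% DMSO final. Fixed in 3.7% formaldehyde, permeabilized with 0.5% Triton X-100, stained with anti-p53/Cy5 plus Hoechst 33342. Six images per well at 20x; gain or loss vs DMSO.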

Measured: AC50

CC(C)CCCCCCc1ccc(O)cc1
inactive: [1] | [10] | [13] | [14] | [17]
active: [2] 26.8 µM | [3] 65.4 µM | [4] 26.3 µM | [5] 115 µM | [6] 34.5 µM | [7] 123 µM | [8] 28.8 µM | [9] 30.1 µM | [11] 30.9 µM | [12] 62.1 µM | [15] 29.7 µM | [16] 21.4 µM

COc1c(Cl)ccc(Cl)c1C(=O)O
inactive: [18] | [1] | [2] | [3] | [4] | [5] | [6] | [7] | [8] | [9] | [10] | [11] | [12] | [13] | [14] | [16] | [17]

CCCCOC(=O)C(C)Oc1ccc(Oc2ccc(C(F)(F)F)cn2)cc1 (configuration not stated)
inactive: [18] | [1] | [2] | [3] | [4] | [5] | [6] | [7] | [8] | [9] | [11] | [12] | [13] | [14] | [15] | [16] | [17]
active: [10] 34.9 µM

C[C@]12CC[C@@H]3c4ccc(O)cc4C[C@@H](CCCCCCCCCS(=O)CCCC(F)(F)C(F)(F)F)[C@H]3[C@@H]1CC[C@@H]2O (some centres not stated)
active: [10] 22 µM
inactive: [1] | [2] | [3] | [4] | [5] | [6] | [7] | [8] | [9] | [11] | [12] | [13] | [14] | [15] | [16] | [17]

N[C@@H](Cc1cc(I)c(Oc2ccc(O)c(I)c2)c(I)c1)C(=O)O
inactive: [1] | [2] | [3] | [4] | [5] | [6] | [7] | [8] | [9] | [10] | [11] | [12] | [19] | [13] | [14] | [15] | [16] | [17]

CCOC(=O)c1ccc(O)cc1
inactive: [1] | [2] | [3] | [4] | [5] | [6] | [7] | [8] | [9] | [10] | [11] | [12] | [13] | [14] | [15] | [16] | [17]

COC(=O)c1ccccc1C(=O)O
inactive: [18] | [1] | [2] | [3] | [4] | [5] | [6] | [7] | [8] | [9] | [10] | [11] | [12] | [13] | [14] | [15] | [16] | [17]

C[C@]12C[C@H](O)[C@H]3[C@@H](CCC4=CC(=O)CC[C@@]43C)[C@@H]1CC[C@@H]2C(=O)CO
active: [1] 109 µM | [2] 65.3 µM | [5] 82.9 µM | [8] 32.9 µM | [9] 34.5 µM | [10] 120 µM | [11] 86.1 µM | [16] 148 µM
inactive: [3] | [4] | [6] | [7] | [12] | [13] | [14] | [15] | [17]

CCOC(=O)COc1cc(-n2ncc(C(F)(F)F)c(C)c2=O)c(F)cc1Cl
inactive: [18] | [1] | [2] | [3] | [4] | [5] | [6] | [7] | [8] | [9] | [10] | [11] | [12] | [13] | [14] | [15] | [16] | [17]

COCCO
inactive: [18] | [1] | [2] | [3] | [4] | [5] | [6] | [7] | [8] | [9] | [10] | [11] | [12] | [13] | [14] | [15] | [16] | [17]

CCN(Cc1c(F)cccc1Cl)c1c([N+](=O)[O-])cc(C(F)(F)F)cc1[N+](=O)[O-]
inactive: [18] | [1] | [2] | [3] | [4] | [5] | [6] | [7] | [9] | [10] | [11] | [13] | [14] | [15] | [16] | [17]
active: [8] 33.5 µM | [12] 34.6 µM

S=C([S-])NCCNC(=S)[S-].[Mn+2]
inactive: [18] | [1] | [2] | [3] | [4] | [5] | [6] | [9] | [10] | [11] | [13] | [14] | [17]
active: [7] 82.9 µM | [8] 11.5 µM | [12] 103 µM | [16] 166 µM

CC(C)(C)[C@@H](O)[C@@H](Cc1ccc(Cl)cc1)n1cncn1
inactive: [18] | [1] | [2] | [3] | [4] | [6] | [7] | [9] | [10] | [11] | [12] | [13] | [14] | [15] | [16] | [17]
active: [5] 15.8 µM | [8] 33.4 µM

O=C(c1ccc(O)cc1O)c1ccc(O)cc1O
inactive: [1] | [2] | [3] | [4] | [6] | [20] | [7] | [8] | [9] | [10] | [11] | [12] | [19] | [13] | [14] | [15] | [17]
active: [5] 2.29 µM | [16] 4.43 µM
